Data: the supplement of paper PMC11006884
The full data set covers some 6,500 targets. This sample favours those with a hit. About 2% of all pairs of compound and target were hits. A number with no mark means an inactive call.

Compound: COC(=O)C#Cc1ccccc1 [methyl 3-phenylpropiolate]
Assay: log2 ratio of iodoacetamide-alkyne labeling of the cysteine site, DMSO over compound (competition); higher = stronger covalent engagement of the cysteine by the compound, active = 1 or more
Settings: 500 µM; treatment time 1 h; system: HEK293T cell lysate
Outline: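 The log2 competition ratio per cysteine is defined as mean reporter intensity in control channels over mean reporter intensity in compound channels. Lysate from HEK293T cells (2 mg/mL) received electrophile (500 µM) or vehicle for 1 h at ambient temperature, followed by iodoacetamide alkyne for 1 h. Samples were clicked to sCIP-TMT reagents, pooled, trypsin-digested overnight at 37 °C, streptavidin-enriched, acid-eluted and run on Orbitrap Eclipse LC-MS/MS with FAIMS, with quantification in FragPipe. Three replicates with duplicate channels were used, and any cysteine quantified in only one replicate was excluded.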

Sequence of UniProt Q14689 (Q14689 whole entry, looked up): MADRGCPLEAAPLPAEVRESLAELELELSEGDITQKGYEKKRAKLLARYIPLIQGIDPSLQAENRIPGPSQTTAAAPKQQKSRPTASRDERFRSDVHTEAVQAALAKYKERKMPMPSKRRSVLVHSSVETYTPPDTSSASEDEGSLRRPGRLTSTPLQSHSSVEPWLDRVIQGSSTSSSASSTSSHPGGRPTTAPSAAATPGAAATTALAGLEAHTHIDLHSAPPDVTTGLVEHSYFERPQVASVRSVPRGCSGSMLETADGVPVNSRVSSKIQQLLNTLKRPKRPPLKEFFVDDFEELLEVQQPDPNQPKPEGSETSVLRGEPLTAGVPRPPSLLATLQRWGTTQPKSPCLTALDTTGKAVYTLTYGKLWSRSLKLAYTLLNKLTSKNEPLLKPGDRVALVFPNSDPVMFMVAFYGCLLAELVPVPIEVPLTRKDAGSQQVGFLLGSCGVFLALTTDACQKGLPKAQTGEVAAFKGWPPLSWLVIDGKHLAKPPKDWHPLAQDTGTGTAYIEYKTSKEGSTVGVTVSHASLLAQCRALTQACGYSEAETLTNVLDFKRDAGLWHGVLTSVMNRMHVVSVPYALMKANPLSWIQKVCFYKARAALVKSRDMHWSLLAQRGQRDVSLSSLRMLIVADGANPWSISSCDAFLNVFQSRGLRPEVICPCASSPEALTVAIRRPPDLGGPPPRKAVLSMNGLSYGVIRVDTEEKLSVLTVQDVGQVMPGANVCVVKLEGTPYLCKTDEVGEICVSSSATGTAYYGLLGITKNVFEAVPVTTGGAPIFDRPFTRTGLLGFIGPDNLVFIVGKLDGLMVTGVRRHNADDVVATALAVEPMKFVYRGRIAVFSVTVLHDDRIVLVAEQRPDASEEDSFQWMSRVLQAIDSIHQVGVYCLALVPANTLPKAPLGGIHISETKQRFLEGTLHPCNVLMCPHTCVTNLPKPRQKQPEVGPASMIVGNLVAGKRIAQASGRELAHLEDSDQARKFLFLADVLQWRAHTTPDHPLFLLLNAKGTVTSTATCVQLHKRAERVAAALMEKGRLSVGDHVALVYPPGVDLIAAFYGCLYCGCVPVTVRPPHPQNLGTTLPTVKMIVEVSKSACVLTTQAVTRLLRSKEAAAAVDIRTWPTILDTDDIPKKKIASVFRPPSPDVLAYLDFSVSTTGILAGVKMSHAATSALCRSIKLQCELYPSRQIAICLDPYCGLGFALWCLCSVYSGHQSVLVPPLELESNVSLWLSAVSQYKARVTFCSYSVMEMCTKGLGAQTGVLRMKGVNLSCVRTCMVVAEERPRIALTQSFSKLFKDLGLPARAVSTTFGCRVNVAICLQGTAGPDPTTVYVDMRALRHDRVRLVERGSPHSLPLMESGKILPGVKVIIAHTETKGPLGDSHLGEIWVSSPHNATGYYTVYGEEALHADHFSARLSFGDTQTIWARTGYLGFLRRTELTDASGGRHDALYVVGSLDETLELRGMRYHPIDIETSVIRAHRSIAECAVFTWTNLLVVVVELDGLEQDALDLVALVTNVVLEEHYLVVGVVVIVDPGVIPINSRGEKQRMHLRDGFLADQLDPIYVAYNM
Sequence of UniProt Q49AR2 (Q49AR2 whole entry): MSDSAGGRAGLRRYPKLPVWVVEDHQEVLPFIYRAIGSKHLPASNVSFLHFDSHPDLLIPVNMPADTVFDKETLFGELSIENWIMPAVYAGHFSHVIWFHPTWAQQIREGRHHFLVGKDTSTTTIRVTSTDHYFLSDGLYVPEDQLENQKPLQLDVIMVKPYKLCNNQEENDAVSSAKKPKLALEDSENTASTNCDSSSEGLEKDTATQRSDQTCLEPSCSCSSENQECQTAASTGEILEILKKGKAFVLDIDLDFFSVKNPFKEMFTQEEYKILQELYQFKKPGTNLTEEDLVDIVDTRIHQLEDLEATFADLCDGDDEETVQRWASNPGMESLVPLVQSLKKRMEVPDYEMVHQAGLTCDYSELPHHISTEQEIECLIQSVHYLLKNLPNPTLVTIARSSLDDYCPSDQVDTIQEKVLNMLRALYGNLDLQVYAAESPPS
Sequence of UniProt P62633 (P62633 whole entry, looked up): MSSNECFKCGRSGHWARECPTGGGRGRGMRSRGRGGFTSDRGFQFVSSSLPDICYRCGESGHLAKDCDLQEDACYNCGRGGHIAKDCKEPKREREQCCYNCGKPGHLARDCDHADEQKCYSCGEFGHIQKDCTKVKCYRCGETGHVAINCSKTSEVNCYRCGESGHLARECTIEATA
Sequence of UniProt P53597 (P53597 whole entry, looked up): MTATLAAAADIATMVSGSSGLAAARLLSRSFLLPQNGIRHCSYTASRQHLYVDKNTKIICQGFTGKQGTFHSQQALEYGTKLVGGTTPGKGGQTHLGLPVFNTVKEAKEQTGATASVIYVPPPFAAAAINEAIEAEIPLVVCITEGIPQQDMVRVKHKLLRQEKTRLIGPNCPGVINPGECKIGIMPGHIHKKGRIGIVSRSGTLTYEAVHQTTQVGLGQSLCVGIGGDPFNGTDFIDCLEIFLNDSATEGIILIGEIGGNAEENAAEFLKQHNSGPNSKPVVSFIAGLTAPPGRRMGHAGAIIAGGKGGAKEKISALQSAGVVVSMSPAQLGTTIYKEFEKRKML
Sequence of UniProt P54578 (P54578 whole entry): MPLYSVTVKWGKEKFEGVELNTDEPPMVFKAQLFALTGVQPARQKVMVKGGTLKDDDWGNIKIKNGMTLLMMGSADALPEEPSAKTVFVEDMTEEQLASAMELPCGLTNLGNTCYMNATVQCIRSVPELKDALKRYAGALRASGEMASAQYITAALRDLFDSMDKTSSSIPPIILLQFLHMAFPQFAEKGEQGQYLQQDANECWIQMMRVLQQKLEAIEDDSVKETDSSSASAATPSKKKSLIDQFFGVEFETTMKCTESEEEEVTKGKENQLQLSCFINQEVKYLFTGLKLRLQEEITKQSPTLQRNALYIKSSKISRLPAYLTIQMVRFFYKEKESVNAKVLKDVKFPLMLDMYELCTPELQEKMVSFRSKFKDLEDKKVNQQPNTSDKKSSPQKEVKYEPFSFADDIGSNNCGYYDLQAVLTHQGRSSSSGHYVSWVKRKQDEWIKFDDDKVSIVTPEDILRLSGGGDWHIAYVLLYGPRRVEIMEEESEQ
Sequence of UniProt Q5JTD0 (Q5JTD0 whole entry, looked up): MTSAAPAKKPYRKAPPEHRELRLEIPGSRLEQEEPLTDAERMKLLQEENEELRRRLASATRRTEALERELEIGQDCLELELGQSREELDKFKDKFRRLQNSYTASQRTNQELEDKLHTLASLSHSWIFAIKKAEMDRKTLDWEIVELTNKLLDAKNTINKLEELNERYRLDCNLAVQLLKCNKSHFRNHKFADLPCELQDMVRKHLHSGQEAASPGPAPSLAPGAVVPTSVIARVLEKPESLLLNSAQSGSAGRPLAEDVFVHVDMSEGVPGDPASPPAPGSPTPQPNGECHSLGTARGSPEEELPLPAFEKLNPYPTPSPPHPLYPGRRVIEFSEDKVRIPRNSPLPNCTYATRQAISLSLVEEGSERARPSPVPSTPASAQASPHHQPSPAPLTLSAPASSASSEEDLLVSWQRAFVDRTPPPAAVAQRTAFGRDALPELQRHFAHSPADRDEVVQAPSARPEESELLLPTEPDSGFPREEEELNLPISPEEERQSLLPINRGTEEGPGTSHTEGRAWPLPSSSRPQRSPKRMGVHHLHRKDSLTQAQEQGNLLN
Sequence of UniProt Q04724 (Q04724 whole entry, looked up): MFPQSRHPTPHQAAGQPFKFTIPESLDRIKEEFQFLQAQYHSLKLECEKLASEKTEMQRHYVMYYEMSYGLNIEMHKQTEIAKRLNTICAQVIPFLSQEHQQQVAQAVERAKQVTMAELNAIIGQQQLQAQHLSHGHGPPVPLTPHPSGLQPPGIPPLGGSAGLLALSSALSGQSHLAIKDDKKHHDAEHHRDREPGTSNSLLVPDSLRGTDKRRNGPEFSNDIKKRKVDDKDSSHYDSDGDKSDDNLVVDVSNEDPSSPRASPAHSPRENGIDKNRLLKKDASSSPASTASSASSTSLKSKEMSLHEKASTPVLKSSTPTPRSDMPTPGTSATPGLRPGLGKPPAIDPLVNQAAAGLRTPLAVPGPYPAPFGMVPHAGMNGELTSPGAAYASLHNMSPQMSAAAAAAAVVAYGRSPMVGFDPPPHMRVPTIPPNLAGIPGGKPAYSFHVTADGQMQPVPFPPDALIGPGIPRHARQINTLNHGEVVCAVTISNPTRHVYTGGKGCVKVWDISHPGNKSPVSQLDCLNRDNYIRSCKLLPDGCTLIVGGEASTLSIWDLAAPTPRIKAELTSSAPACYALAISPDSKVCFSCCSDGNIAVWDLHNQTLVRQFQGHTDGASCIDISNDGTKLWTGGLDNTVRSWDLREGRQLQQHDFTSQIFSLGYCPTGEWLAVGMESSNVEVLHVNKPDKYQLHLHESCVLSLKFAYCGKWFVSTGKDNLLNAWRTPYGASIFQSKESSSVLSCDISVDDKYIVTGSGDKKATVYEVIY
Sequence of UniProt P52888 (P52888 whole entry, looked up): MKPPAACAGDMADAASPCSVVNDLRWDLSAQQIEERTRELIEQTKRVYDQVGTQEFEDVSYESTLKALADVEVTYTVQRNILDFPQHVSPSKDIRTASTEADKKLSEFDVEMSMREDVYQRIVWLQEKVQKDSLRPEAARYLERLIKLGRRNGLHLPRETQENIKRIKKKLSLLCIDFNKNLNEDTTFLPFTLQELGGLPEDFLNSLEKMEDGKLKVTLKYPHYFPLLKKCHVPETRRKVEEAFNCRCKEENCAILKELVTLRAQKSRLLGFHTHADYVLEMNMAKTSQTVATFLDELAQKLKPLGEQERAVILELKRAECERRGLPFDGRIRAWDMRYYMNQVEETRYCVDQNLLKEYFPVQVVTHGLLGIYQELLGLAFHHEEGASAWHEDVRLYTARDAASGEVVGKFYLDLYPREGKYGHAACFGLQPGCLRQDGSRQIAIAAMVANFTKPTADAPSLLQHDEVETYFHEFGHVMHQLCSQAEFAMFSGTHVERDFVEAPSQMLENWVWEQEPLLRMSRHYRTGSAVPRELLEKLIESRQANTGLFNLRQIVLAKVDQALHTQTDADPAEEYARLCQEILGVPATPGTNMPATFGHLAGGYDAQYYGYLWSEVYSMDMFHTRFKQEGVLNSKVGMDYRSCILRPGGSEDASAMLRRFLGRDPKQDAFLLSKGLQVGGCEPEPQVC

Row | Target | log2 ratio of iodoacetamide-alkyne labeling
1 | P86790_C358 (UniProt P86791+P86790) | 0.213
2 | UniProt P55196_C942 | 1.05 (active)
3 | UniProt Q3LXA3_C24 | 0.218
4 | PRDX4 C51 (UniProt Q13162) | 1.66 (active)
5 | UniProt Q02750_C376 | -0.129
6 | DIP2A C6 (UniProt Q14689) | 1.75 (active)
7 | GRB2 C32 (UniProt P62993) | 0.167
8 | DST C7524 (UniProt Q03001) | 0.174
9 | RRP12 C31 (UniProt Q5JTH9) | 1.26 (active)
10 | HCCS C66 (UniProt P53701) | 0.724
11 | TJAP1 C172 (UniProt Q5JTD0) | 0.251
12 | UniProt Q12905_C37 | 0.0335
13 | NCAPH C316 (UniProt Q15003) | -0.0371
14 | RPS27A C149 (UniProt P62979) | 0.251
15 | RPS27A C144 (UniProt P62979) | -0.175
16 | SUCLG1 C181 (UniProt P53597) | 1.72 (active)
17 | UniProt Q15365_C118 | 1.72 (active)
18 | PTPN13 C937 (UniProt Q12923) | 0.773

Row | Target | log2 ratio of iodoacetamide-alkyne labeling
19 | DLGAP5 C129 (UniProt Q15398) | 1.38 (active)
20 | UniProt P62306_C66 | 0.0671
21 | TLE1 C526 (UniProt Q04724) | 1.15 (active)
22 | CNBP C140 (UniProt P62633) | 0.134
23 | USP14 C415 (UniProt P54578) | -0.369
24 | UniProt P62273_C39 | 0.0855
25 | THOP1 C682 (UniProt P52888) | 0.174
26 | NCAPD2 C1249 (UniProt Q15021) | 0.179
27 | MAP7D1 C361 (UniProt Q3KQU3) | 1.65 (active)
28 | NOTCH2 C1357 (UniProt Q04721) | 1.55 (active)
29 | ESPL1 C1369 (UniProt Q14674) | 0.218
30 | UniProt P78527_C1904 | 0.286
31 | RING1 C69 (UniProt Q06587) | 0.171
32 | DOCK11 C409 (UniProt Q5JSL3) | -0.0544
33 | C5orf22 C195 (UniProt Q49AR2) | 0.458
34 | FOXK1 C439 (UniProt P85037) | 0.622
35 | PPP5C C77 (UniProt P53041) | 0.135
